In PubChem BioAssay (NCI):
“And” between values parts separate entries of the source, which are not always exact repeats. Identical values can stand only once. This is part of a sample that, as a whole, favours compounds with a hit. Of some 83,000 tested, about 20% had one in any assay.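 Plates (96-well) were seeded with cells, treated with compound at one concentration, and incubated for 48 hours before percent growth was determined.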 The source made the active and inactive calls. Where a SMILES comes first, the peptide text is derived from it.

Each molecule was assayed on HS 578T breast (assay: NCI-60 one-dose screen, 48 h (100 = growth as untreated, 0 = no growth, -100 = all killed)). Details: 10 µM unless noted.
Description: Growth inhibition of the HS 578T human tumor cell line is measured as a screen for anti-cancer activity. Cells are grown in 96 well plates and exposed to the test compound for 48 hours. Compounds are tested at a single concentration, which is 10^-5 M for most compounds. The reported endpoint is percent growth (GI% or GIPRCNT), where numbers from 0 - 100% represent growth inhibition, and numbers from -100% - 0 represent cell death. For example, a value of 40 represents 60% growth inhibition. A value of 0 means no net growth occurred over the course of the experiment. A value of -40 indicates 40% of cells at the beginning of the experiment died by the end of the experiment. A value of -100 means all cells are dead at the end of the experiment.
NCI-60 Human Tumor Cell Lines Screen was performed using the standard one-dose NCI protocol, which is described in more detail at https://dtp.cancer.gov/discovery_development/nci-60/default.htm.
Compounds with GIPRCNT values below 10 were considered active. Activity score was based on GIPRCNT using the following formula: […]
Score is 0 for GIPRCNT values of 100 or above, 50 for GIPRCNT values of 0, and 100 for GIPRCNT values of -100.

SMILES | growth
CC(=O)Nc1ccc(S(N)(=O)=O)cc1 | 96.3% (inactive) and 113% (inactive)
Nc1nc(N)c2[nH]cnc2n1 | 114% (inactive)
CC1CCC(C(C)C)C(NNC(N)=O)C1 (stereo not given) | 91.6% (inactive)
CCc1cc(C)cc(O)c1 | 110% (inactive)
CCCCCCCCCCCCCCCc1ccc(N)c(OC2OC(CO)C(O)C(O)C2O)c1 (stereo not given) | 103% (inactive)
CC(=O)NCC(=O)c1ccc([N+](=O)[O-])cc1 | 106% (inactive)
c1ccc(CNCCNCc2ccccc2)cc1 | 114% (inactive)
N#CC(C#N)N=Nc1cc(Cl)ccc1Cl | 116% (inactive)
Cc1cc(-c2cc(C)c(O)c(C)c2)cc(C)c1O | 85.1% (inactive)
Cc1cc2ccccc2cn1 | 113% (inactive) and 144% (inactive)
COc1ccc2cc1Oc1ccc(cc1)C[C@H]1c3cc(c(OC)cc3CCN1C)Oc1c(OC)c(OC)cc3c1[C@H](C2)N(C)CC3 | 46% (inactive)
CCN(CCNS(C)(=O)=O)c1ccc(N)c(C)c1 | 115% (inactive) and 103% (inactive)
C#CCOC(=O)Nc1ccccc1 | 105% (inactive)
Nc1cc(N)c(N)cc1N | 67.7% (inactive)
Cc1ccc(S(=O)(=O)c2ccccc2)cc1 | 35.2% (inactive)
CC1=C/C(O)CC(=O)Cc2nc(co2)C(=O)N2CCC=C2C(=O)OC(C(C)C)C(C)/C=C\C(=O)NC/C=C\1 (stereo not given) | 63.4% (inactive)
CC1CCC2(OC1)OC1CC3C4CC=C5CC(O)CCC5(C)C4CCC3(C)C1C2C (stereo not given) | 86.8% (inactive)
NC(Cc1ccccc1)C(=O)NC(Cc1ccccc1)C(=O)O (stereo not drawn) (H-Phe-Phe-OH; configuration not given here) | 98.3% (inactive) and 112% (inactive)
NC1CCC(C(=O)O)CC1 (stereo not given) | 86.4% (inactive) and 94.8% (inactive)
CC1CCC2(C(=O)O)CCC3(C)C(=CCC4C5(C)CCC(O)C(C)(C)C5CCC43C)C2C1C (stereo not given) | -49% (active) and 63.1% (inactive)

SMILES | growth
Cn1cnc([N+](=O)[O-])c1Sc1ncn[nH]1 | 119% (inactive)
CCCCCCCCCCNC(=O)CI | 91.3% (inactive)
ClCCOCCOc1ccc(C2CCCCC2)cc1 | 101% (inactive)
COc1cc(C(O)C2C(=O)OCC2C2(c3ccc4c(c3)OCO4)SCCCS2)cc(OC)c1OC (stereo not given) | 101% (inactive)
c1ccc2c(c1)OC1OC2Oc2ccccc21 | 92.9% (inactive)
Cc1ccc(=O)[nH]n1 | 105% (inactive) and 93.7% (inactive)
O=C1C=C(Nc2ccccc2)c2ccccc2C1=O | 94.8% (inactive) and 88.6% (inactive)
CC(=O)OC(C)C(=O)NCC(C)O (stereo not given) | 86% (inactive)
OCCN1CCCCCCC1 | 90.8% (inactive)
Cl | 108% (inactive)
CN(C)c1ccc(/C=C\C(=O)c2ccccc2)cc1 | 104% (inactive) and 99.6% (inactive) and 103% (inactive)
CC1(C)COC(=S)N1 | 106% (inactive)
COc1ccc(C(=O)CC(c2ccccc2)C(C#N)c2ccccc2)cc1 (stereo not given) | 86.4% (inactive)
CCOC(=O)c1c(C)cc(=O)oc1C | 118% (inactive)
c1ccc(-c2nc3ccccc3s2)cc1 | 93% (inactive)
CN(C)CC1CCCCCC(CN(C)C)C1=O (stereo not given) | 85.8% (inactive)
Cc1cc(-c2ccc(N=Nc3ccc4c(S(=O)(=O)O)cc(S(=O)(=O)O)c(N)c4c3O)c(C)c2)ccc1N=Nc1ccc2c(S(=O)(=O)O)cc(S(=O)(=O)O)c(N)c2c1O | 119% (inactive)
Nc1ccc2c(O)cc(S(=O)(=O)O)cc2c1 | 96.3% (inactive)
O=c1[nH]cnc2c1ncn2C1OC(CO)C(O)C1O (stereo not given) | 109% (inactive) and 110% (inactive) and 91.9% (inactive)
OCC1OC(O)C(O)C(O)C1O (stereo not given) | 116% (inactive)
